Laboratory results from PubChem BioAssay (Tox21).
Inconclusive results are not listed. Active and inactive are the calls of the source. Unless noted, calls follow the shape of the full dose curve.

Tests used:
[1] = Nuclear factor erythroid 2-related factor 2/antioxidant responsive element (Nrf2/ARE) small molecule agonists: qHTS cell viability counter screen in human keratinocytes (AID 1919968; active = well fitted curve in the direction sought with a large enough effect in the repeat runs; an effect the other way counts as inactive or inconclusive; also: nearly all actives have a fitted effect of over 55% in size)
In short: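 Cells of the KeratinoSens line were plated at 1,500 per well and left for 5 h before compound transfer from DMSO stocks. After a 23 h incubation (37 C, 5% CO2), CellTiter-Fluor was added. Signal was taken as fluorescence intensity 1 h later.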

[2] = target: KiSS-1 receptor (Homo sapiens) (UniProt Q969F8); assay: Human kisspeptin (KISS1R) small molecule agonists, calcium flux assay in KISS1R-HEK293 cells (AID 1920064; active = well fitted curve in the direction sought with a large enough effect in the repeat runs; an effect the other way counts as inactive or inconclusive)
Chain of KiSS-1 receptor (Homo sapiens) (Q969F8 whole entry, looked up): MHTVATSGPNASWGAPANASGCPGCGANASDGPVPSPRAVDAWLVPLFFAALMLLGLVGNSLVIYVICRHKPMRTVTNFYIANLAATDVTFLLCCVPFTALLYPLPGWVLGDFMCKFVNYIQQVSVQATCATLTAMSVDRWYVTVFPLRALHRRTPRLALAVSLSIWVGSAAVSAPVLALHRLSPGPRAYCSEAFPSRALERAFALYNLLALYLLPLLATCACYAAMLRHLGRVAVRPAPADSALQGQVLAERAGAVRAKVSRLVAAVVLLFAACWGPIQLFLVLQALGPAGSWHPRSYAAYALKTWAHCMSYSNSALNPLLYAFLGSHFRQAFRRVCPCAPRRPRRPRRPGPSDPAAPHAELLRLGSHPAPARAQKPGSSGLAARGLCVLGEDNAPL
In short: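 Cell line: HEK293, stable human KISS1R. Dye loading 1 h at 37 C after 18 h culture. Read: kinetic fluorescence, 480/540 nm, 3 min at 1 s intervals.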

[3] = G protein-coupled receptor (GPCR) small molecule agonists, calcium flux assay: HEK293 wild type cell line counter screen (AID 1920065)
In short: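 Tox21 10K compounds, 15 concentrations each in triplicate, pin-transferred in DMSO onto dye-loaded cells; kinetic read at 480/540 nm for 3 min, 1 s intervals.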

[4] = p53 small molecule agonists, cell-based qHTS assay with human liver microsomes (AID 1963577)
In short: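 Compounds act here after metabolic activation: human liver microsomes and NADPH, both at 0.5 mg/mL final, were co-added to p53RE-bla cells. Incubation ran 16 h at 37 C, followed by LiveBLAzer detection.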

[5] = p53 small molecule agonists, cell-based qHTS assay with rat liver microsomes (AID 1963578)
In short: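 Read-out is beta-lactamase reporter fluorescence (LiveBLAzer, 2 h, room temperature, dark) in p53RE-bla cells treated 16 h at 37 C with compound, rat liver microsomes and NADPH, both 0.5 mg/mL final.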

[6] = p53 small molecule agonists, cell-based qHTS assay with rat liver microsomes: qHTS cell viability counter screen (AID 1963580); also: nearly all actives have a fitted effect of over 45% in size
In short: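 Cytotoxicity counter screen: intracellular ATP read by CellTiter-Glo luminescence in the p53 reporter wells. HCT-116 p53RE-bla cells were treated for 16 h at 37 C alongside rat liver microsomes and NADPH, each 0.5 mg/mL final.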

[7] = p53 small molecule agonists, cell-based qHTS assay: qHTS cell viability counter screen (AID 1963581); also: nearly all actives have a fitted effect of over 45% in size
In short: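 ATP content measured by luminescence in HCT-116 p53RE-bla cells treated 16 h at 37 C, same wells as the reporter screen.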

[8] = target: 5-hydroxytryptamine receptor 2A (Homo sapiens) (UniProt P28223); assay: 5-hydroxytryptamine receptor 2A (HTR2A) small molecule antagonists, cell-based qHTS assay (AID 1963586); also: nearly all actives have a fitted effect of over 45% in size
Chain of 5-hydroxytryptamine receptor 2A (Homo sapiens) (P28223 whole entry, looked up): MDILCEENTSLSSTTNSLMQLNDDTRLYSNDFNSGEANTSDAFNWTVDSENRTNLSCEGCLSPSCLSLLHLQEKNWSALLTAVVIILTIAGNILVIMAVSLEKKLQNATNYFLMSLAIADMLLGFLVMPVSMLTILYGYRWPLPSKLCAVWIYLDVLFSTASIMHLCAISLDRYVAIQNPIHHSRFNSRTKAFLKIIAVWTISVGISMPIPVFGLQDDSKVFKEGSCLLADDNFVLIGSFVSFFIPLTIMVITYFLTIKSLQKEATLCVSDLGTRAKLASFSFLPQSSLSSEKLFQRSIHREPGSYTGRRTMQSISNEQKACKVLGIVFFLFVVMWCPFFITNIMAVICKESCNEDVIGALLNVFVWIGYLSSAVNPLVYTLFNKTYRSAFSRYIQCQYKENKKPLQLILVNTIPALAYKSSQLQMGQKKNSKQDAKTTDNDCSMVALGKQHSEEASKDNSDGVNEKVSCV
In short: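 CHO cells stably expressing human HTR2A were plated for 18 h at 37 C, then loaded with calcium dye for 1 h. Compounds were preincubated 5 min at room temperature before DOI (4 nM solution) was added. Kinetic fluorescence was read for 3 min.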

[9] = target: 5-hydroxytryptamine receptor 2A (Homo sapiens) (UniProt P28223); assay: 5-hydroxytryptamine receptor 2A (HTR2A) small molecule agonists, cell-based qHTS assay (AID 1963587); also: nearly all actives have a fitted effect of over 30% in size
In short: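 Kinetic calcium-flux fluorescence (2 min, 1 sec intervals) after compound addition in agonist mode. HTR2A-CHO cells were cultured 18 h, then dye-loaded 1 h at 37 C.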

[10] = target: Muscarinic acetylcholine receptor M1 (Homo sapiens) (UniProt P11229); assay: Cholinergic receptor muscarinic 1 (CHRM1) small molecule antagonists, cell-based qHTS assay (AID 1963588); also: nearly all actives have a fitted effect of over 40% in size
Chain of Muscarinic acetylcholine receptor M1 (Homo sapiens) (P11229 whole entry, looked up): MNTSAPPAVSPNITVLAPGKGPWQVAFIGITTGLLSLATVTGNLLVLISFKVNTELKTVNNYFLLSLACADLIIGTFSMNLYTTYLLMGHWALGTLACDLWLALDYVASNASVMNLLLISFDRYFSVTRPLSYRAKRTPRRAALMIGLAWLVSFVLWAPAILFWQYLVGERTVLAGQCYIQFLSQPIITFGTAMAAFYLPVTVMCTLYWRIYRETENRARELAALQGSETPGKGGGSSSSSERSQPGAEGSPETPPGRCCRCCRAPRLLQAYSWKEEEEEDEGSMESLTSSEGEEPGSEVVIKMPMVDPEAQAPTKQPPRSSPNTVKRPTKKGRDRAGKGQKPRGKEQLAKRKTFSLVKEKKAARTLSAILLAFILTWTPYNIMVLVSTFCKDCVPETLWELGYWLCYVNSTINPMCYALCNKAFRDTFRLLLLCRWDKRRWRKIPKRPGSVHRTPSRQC
In short: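 Compounds were tested at 15 concentrations in three independent runs. Dye-loaded CHRM1-CHO cells were exposed 5 min at room temperature before stimulation by acetylcholine added at 50nM. Intracellular calcium was read kinetically on FDSS for 3 min.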

[11] = target: Muscarinic acetylcholine receptor M1 (Homo sapiens) (UniProt P11229); assay: Cholinergic receptor muscarinic 1 (CHRM1) small molecule agonists, cell-based qHTS assay (AID 1963589); also: nearly all actives have a fitted effect of over 35% in size
In short: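 Homogeneous fluorescence calcium flux, agonist mode. Human M1-expressing CHO cells; compound dosed at 15 concentrations, three independent runs; signal sampled every 1 sec.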

[12] = cAMP Responsive Elements (CRE) small molecule agonists, cell-based qHTS assay (AID 1963590)
In short: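 HEK 293T cells stably bearing CRE-bla were plated at 2,000 cells per well and rested 18 h. Compounds, positive controls or DMSO were added for 3 h at 37 C. LiveBLAzer B/G substrate was then loaded for 2 h at room temperature.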

[13] = cAMP Responsive Elements (CRE) small molecule antagonists, cell-based qHTS assay (AID 1963591; active = well fitted inhibition curve with a large enough effect in the signal ratio in the repeat runs, not every such curve was filed as active; the % refers to the signal ratio)
In short: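 First, CRE-bla HEK293T cells settled 18 h at 37 C. Next, compound and 0.25 uM final NKH477 were applied for 3 h. Last, LiveBLAzer B/G substrate was loaded for 2 h at room temperature.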

[14] = target: Beta-2 adrenergic receptor (Homo sapiens) (UniProt P07550); assay: Adrenergic beta2 receptor (ADRB2) small molecule agonists, cell-based qHTS assay (AID 1963593);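 also: CHO cells stably overexpressing human ADRB2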
Chain of Beta-2 adrenergic receptor (Homo sapiens) (P07550 whole entry, looked up): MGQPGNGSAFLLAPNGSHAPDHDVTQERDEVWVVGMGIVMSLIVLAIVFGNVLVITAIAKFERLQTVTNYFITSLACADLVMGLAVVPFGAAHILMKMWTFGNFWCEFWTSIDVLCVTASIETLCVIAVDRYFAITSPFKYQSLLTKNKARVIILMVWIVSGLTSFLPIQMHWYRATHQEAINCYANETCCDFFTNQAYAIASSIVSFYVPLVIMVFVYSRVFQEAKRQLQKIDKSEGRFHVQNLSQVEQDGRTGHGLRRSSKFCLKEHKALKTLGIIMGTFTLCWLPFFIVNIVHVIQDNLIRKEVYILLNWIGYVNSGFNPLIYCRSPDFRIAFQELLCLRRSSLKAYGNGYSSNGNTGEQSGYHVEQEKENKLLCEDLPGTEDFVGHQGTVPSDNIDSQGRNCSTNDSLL
In short: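 CHO cells stably over-expressing ADRB2 were plated overnight at 37C, then dosed with compounds plus a stimulation mix containing 100uM IBMX and 25uM Ro-20-1724 for 0.5hr at room temperature. cAMP was measured by HTRF competition, 1hr.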

[15] = target: D(2) dopamine receptor (Homo sapiens) (UniProt P14416); assay: Dopamine D2 receptor (DRD2) small molecule antagonists, cell-based qHTS assay (AID 1963595; active = well fitted inhibition curve with a large enough effect in the signal ratio in the repeat runs, with a control signal flat; the % refers to the signal ratio)
Chain of D(2) dopamine receptor (Homo sapiens) (P14416 whole entry, looked up): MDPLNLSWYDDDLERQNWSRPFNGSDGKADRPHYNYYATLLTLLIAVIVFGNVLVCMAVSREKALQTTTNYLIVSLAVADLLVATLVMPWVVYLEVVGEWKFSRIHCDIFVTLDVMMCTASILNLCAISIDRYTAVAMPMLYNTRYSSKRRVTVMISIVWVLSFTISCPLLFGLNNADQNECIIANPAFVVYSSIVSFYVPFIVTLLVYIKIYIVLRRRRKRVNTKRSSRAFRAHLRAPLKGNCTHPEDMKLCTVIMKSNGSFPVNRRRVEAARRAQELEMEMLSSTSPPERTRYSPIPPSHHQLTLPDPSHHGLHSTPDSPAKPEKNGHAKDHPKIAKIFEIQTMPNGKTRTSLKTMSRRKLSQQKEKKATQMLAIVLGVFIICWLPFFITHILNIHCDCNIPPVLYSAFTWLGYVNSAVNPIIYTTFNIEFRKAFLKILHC
In short: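 In this cell-based antagonist screen, compounds act for 10 min at room temperature before a 30 min challenge with 12 nM quinpirole and 200 nM NKH477. cAMP is quantified by HTRF competition in DRD2-HEK293 cells containing 0.1 mM Ro20-1724.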

[16] = p53 small molecule agonists, cell-based qHTS assay (AID 1963582; active = well fitted activation curve with a large enough effect in the signal ratio in the repeat runs, not every such curve was filed as active; the % refers to the signal ratio)
In short: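 16 h compound exposure (37 C) of p53 response element–bla cells, preceded by 5 h recovery at 37 C/5% CO2; read-out via LiveBLAzer B/G FRET substrate, 2 h RT, fluorescence intensity.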

[17] = target: Beta-2 adrenergic receptor (Homo sapiens) (UniProt P07550); assay: Adrenergic beta2 receptor (ADRB2) small molecule antagonists, cell-based qHTS assay (AID 1963592); also: series mostly up to about 92 µM; nearly all actives have a fitted effect of over 50% in size
In short: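 Assay format: CHO-ADRB2 cells, 18-20hr seeding at 37C/5% CO2, then compound plus 1nM isoproterenol agonist mix for 0.5hr RT. Homogeneous time-resolved fluorescence cAMP detection after 1hr, expressed as 665/615 nm ratio.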

[18] = target: D(2) dopamine receptor (Homo sapiens) (UniProt P14416); assay: Dopamine D2 receptor (DRD2) small molecule agonists, cell-based qHTS assay (AID 1963594); also: nearly all actives have a fitted effect of over 35% in size
In short: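 cAMP accumulation in DRD2-HEK293 cells measured by HTRF after 1 h detection; compounds added 10 min before NKH477 (200nM […]) forskolin-analogue stimulation, 30 min at room temperature, with Ro20-1724 present at 0.1 mM final.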

[19] = p53 small molecule agonists, cell-based qHTS assay with human liver microsomes: qHTS cell viability counter screen (AID 1963579); also: nearly all actives have a fitted effect of over 45% in size
In short: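 Cells carrying the p53 response-element beta-lactamase reporter are treated for 16 h at 37 C with test compounds in the presence of human liver microsomes and NADPH (both 0.5 mg/mL final); ATP-based CellTiter-Glo luminescence then reports viability.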

Measured: Potency

CCOC(=O)c1ccc(NC(=O)CN2CCCCC2)cc1
not listed: [16] | [17] | [18] | [19]
inactive: all other assays above

CCCCCCC(CCCCCCCCCCC(=O)OCC(COC(C)=O)OC(C)=O)OC(C)=O (stereo not given)
not listed: [4] | [7] | [11] | [19]
inactive: all other assays above

CC(=O)Oc1cc(C(C)C)c(OCCN(C)C)cc1C
not listed: [7] | [14] | [15] | [16] | [19]
inactive: all other assays above

CCCCCCCCCCCC
not listed: [5] | [14] | [15] | [17] | [19]
inactive: all other assays above

CC(O)c1ccccc1 (stereo not given)
not listed: [4] | [14]
inactive: all other assays above
